Results from PubChem BioAssay AID1345085 (National Center for Advancing Translational Sciences (NCATS), 2018).
Results filed as inconclusive are left out. Activity calls are given as the source filed them. The call rests on the fitted dose curve; in most records, active means well fitted cell-killing curve with a large enough effect; inconclusive means small, poorly fitted or top-dose-only effect, or effect the other way; inactive means no such curve, though single readings can be large or run the other way.

Tested on: CASKI
Test: Confirmatory qHTS for gynecologic anti-cancer compounds from libraries of approved drugs and bioactive compounds; further: nearly all actives have a fitted effect of over 55% in size
Settings: gynecologic cancer cell panel viability, ATPlite luminescence, 48 h; series mostly up to 57.6 µM
In short: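 ATPlite luminescence read-out of cell viability; IC50 from 11-point 1:3 titrations, 57.5 uM to 0.977 nM, 48 h compound exposure at 37 C, 5% CO2. Cells seeded at 1,000/well 16 h before dosing.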
Potency means the concentration at half of the fitted maximal effect.

| SMILES | Potency |
| --- | --- |
| CC(C)C[C@H](NC(=O)[C@H](CCc1ccccc1)NC(=O)CN1CCOCC1)C(=O)N[C@@H](Cc1ccccc1)C(=O)N[C@@H](CC(C)C)C(=O)[C@@]1(C)CO1 | 9.68 µM (active) |
| Cc1ccc(NC(=O)c2ccc(CN3CCN(C)CC3)cc2)cc1Nc1nccc(-c2cccnc2)n1 | inactive |
| O=c1c2ccccc2nc2n1CCc1c-2[nH]c2ccccc12 | inactive |
| C=CC(=O)Nc1cccc(Oc2nc(Nc3ccc(N4CCN(C)CC4)cc3)ncc2Cl)c1 | 10.9 µM (active) |
| CN(C[C@@H]1COCCO1)S(=O)(=O)Nc1ccc2ccc3ncc(-c4cnn(C)c4)cc3c(=O)c2c1 | inactive |
| CC(Oc1ccc2[nH]nc(/C=C/c3cnn(CCO)c3)c2c1)c1c(Cl)cncc1Cl (centres undefined) | 5.44 µM (active) |
| COc1cc(F)c(F)c(Nc2ccc(I)cc2F)c1NS(=O)(=O)C1(CC(O)CO)CC1 (centres undefined) | inactive |
| Cc1cc(C2CCCCC2)n(O)c(=O)c1 | 3.96 µM (active) |
| CCc1c2c(nc3ccc(O)cc13)-c1cc3c(c(=O)n1C2)COC(=O)[C@]3(O)CC | 0.153 µM (active) |
| CN1CCCC(n2nc(Cc3ccc(Cl)cc3)c3ccccc3c2=O)CC1 (centres undefined) | inactive |
| Cc1nc(Nc2ncc(C(=O)Nc3c(C)cccc3Cl)s2)cc(N2CCN(CCO)CC2)n1 | 0.109 µM (active) |
| CN(C)CCC(CSc1ccccc1)Nc1ccc(S(=O)(=O)NC(=O)c2ccc(N3CCN(Cc4ccccc4-c4ccc(Cl)cc4)CC3)cc2)cc1[N+](=O)[O-] (centres undefined) | 3.85 µM (active) |
| CCS(=O)(=O)c1cccc(-c2cc(C(=O)NC3CCN(C)CC3)c(C)c3[nH]c4ncc(C)cc4c23)c1 | 4.76 µM (active) |
| CN1CCN(c2ccc(OC(F)(F)F)c(Nc3ncc4c(n3)-c3c(c(C(N)=O)nn3CCO)CC4)c2)CC1 | inactive |
| Cc1cnc(Nc2ccc(CN3CCOCC3)cc2)nc1Nc1cccc(S(=O)(=O)NC(C)(C)C)c1 | 4.85 µM (active) |
| NCCOc1cc(C(=O)Nc2cc(OCCN)c3ccccc3n2)nc(C(=O)Nc2cc(OCCN)c3ccccc3n2)c1 | 30.6 µM (active) |
| COc1cc(N2CCC(N(C)C)CC2)ccc1Nc1ncc(Cl)c(Nc2ccccc2P(C)(C)=O)n1 | 7.69 µM (active) |

| SMILES | Potency |
| --- | --- |
| COc1cccc2c1C(=O)c1c(O)c3c(c(O)c1C2=O)C[C@@](O)(C(=O)CO)C[C@@H]3O[C@H]1C[C@H](N)[C@H](O[C@@H]2CCCCO2)[C@H](C)O1 | 17.2 µM (active) |
| Cc1ccc(C(=O)N(CCCN)C(c2oc3cc(Cl)ccc3c(=O)c2Cc2ccccc2)C(C)C)cc1 (centres undefined) | 27.3 µM (active) |
| CN1C(=O)C(Cc2c[nH]c3ccccc23)NC1=S (centres undefined) | inactive |
| COC(C)(C)CCn1nc(Nc2c(C)cccc2C)c2cnc(Nc3ccc(OCCN4CCCC4)c(F)c3)nc21 | 3.43 µM (active) |
| CN1C2CCC1CC(OC(=O)[C@H](CO)c1ccccc1)C2 (some centres undefined) | inactive |
| CCOC(=O)C1=C(C)NC2=C(C(=O)CC(C)(C)C2)C1c1ccc(-c2ccccc2)cc1 (centres undefined) | inactive |
| C[C@]12CCC(=O)C=C1[C@@H]1C[C@@H]1[C@H]1[C@@H]3[C@@H]4C[C@@H]4[C@@]4(CCC(=O)O4)[C@@]3(C)CC[C@@H]12 | inactive |
| O=C(NOCC1CC1)c1ccc(F)c(F)c1Nc1ccc(I)cc1Cl | 21.7 µM (active) |
| O=c1[nH]c(=O)n([C@H]2C[C@H](O)[C@@H](CO)O2)cc1Br | inactive |
| Oc1cn2c(n1)Nc1ccc(Cl)c(Cl)c1C2 | inactive |
| CCCC(=O)O[C@]1(C(=O)CCl)[C@@H](C)C[C@H]2[C@@H]3CCC4=CC(=O)C=C[C@]4(C)[C@@]3(F)C(=O)C[C@@]21C | 30.6 µM (active) |
| COCCOc1ccc2c(c1)ncn2-c1ccc2cccc(N3CCC(N)CC3)c2n1 | 27.3 µM (active) |
| Cc1cc(Nc2nc(N[C@@H](C)c3ccc(F)cc3)c(C#N)cc2F)n[nH]1 | 13.7 µM (active) |
| COc1cccc2c1C(=O)c1c(O)c3c(c(O)c1C2=O)C[C@@](O)(C(=O)CO)C[C@@H]3O[C@H]1C[C@H](N)[C@H](O)[C@H](C)O1 | 8.63 µM (active) |
| c1cc(N[C@@H]2CCNC2)nc(-c2cnc3ccc(-c4cn[nH]c4)cn23)c1 | 27.3 µM (active) |
| CCN1C[C@H](C)n2c(c(O)c3c(=O)n(Cc4ccc(F)c(Cl)c4)nc(C(=O)NC)c32)C1=O | inactive |
| Nc1nc(Cl)nc2c1ncn2C1OC(CO)C(O)C1F (centres undefined) | 1.22 µM (active) |
